Experimental findings from PubChem BioAssay (NCATS) are described below.

One experiment relates to CRL-7250. Briefly: Cytotoxic Profiling of Annotated Libraries Using Quantitative High-Throughput Screening (AID 1296008). For max response: % is set by controls: 0 for no effect and ±100 for the full control effect. The settings on record: Five cell lines viability, CellTiter-Glo ATP luminescence, 48-72 h; max response: active compounds read low. The method, boiled down: (§1)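 Cells exposed to compounds for 48 or 72 hr at 37 degrees Celsius. Viability read as ATP-coupled luminescence with CellTiter-Glo after 10 min at room temperature.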
Background: ATP-based viability assays read luminescence as a measure of living cells.

The subject of experiment [1] is HaCat. The description is as above. The settings on record: Five cell lines viability, CellTiter-Glo ATP luminescence, 48-72 h; max response: active compounds read low. The method, boiled down: as §1
Another experiment has as its system KB-3-1. The experiment is described as above. The settings on record: Five cell lines viability, CellTiter-Glo ATP luminescence, 48-72 h; max response: active compounds read low. The procedure, abridged: as §1
A further experiment deals with NIH3T3. The experiment is described as above. The settings on record: Five cell lines viability, CellTiter-Glo ATP luminescence, 48-72 h; max response: active compounds read low. The procedure, abridged: as §1
A further experiment has as its system MCC-13. Description: qHTS assay to identify novel small-molecules to repurpose for Merkel cell carcinoma treatment (AID 1296009). The settings on record: MCC and control cell lines, CellTiter-Glo viability, 72 h; series mostly up to 46 µM. The method, boiled down: (§2)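 Dose-response viability screen; 72 hr exposure at 37 degree celsius; CellTiter-Glo added, 10 min room temperature, luminescence read; RLUs scaled between no-cell and DMSO wells.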
For orientation: In qHTS, concentration-response curves come from the screen itself.

The subject of a further experiment is MCC-26. The description is as above. The settings on record: MCC and control cell lines, CellTiter-Glo viability, 72 h; series mostly up to 46 µM. The procedure, abridged: as §2
The test system of experiment [2] is HACAT. The experiment is described as above. The settings on record: MCC and control cell lines, CellTiter-Glo viability, 72 h; at 44.8 µM (top of the series) unless noted. The procedure, abridged:
as §2

Another experiment deals with HEK293. Briefly: Cytotoxic Profiling of Annotated Libraries Using Quantitative High-Throughput Screening (AID 1296008). For max response: % is set by controls: 0 for no effect and ±100 for the full control effect. The settings on record: Five cell lines viability, CellTiter-Glo ATP luminescence, 48-72 h; max response: active compounds read low. The procedure, abridged: as §1
In another experiment the test system is PAD. Briefly: qHTS profiling for inhibitors of Plasmodium falciparum proliferation (AID 504749). The settings on record: P. falciparum in erythrocytes, SYBR Green DNA, 72 h; series mostly up to 28.7 µM. The procedure, abridged: (§3)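 Each compound contacts P. falciparum-infected red blood cells for 72 h at 37 C; lysis buffer (Tris, EDTA, saponin, Triton X, SYBR Green I) is added and fluorescence measured next morning; values normalized to controls.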

In another experiment the test system is PC49. The description is as above. The settings on record: P. falciparum in erythrocytes, SYBR Green DNA, 72 h; series mostly up to 28.7 µM. The method, boiled down: as §3
For another experiment, the system named is W2. The experiment is described as above. The settings on record: P. falciparum in erythrocytes, SYBR Green DNA, 72 h; series mostly up to 28.7 µM. The procedure, abridged:
as §3

For a further experiment, the system named is P93_24. The experiment is described as above. The settings on record: P. falciparum in erythrocytes, SYBR Green DNA, 72 h; series mostly up to 28.7 µM. The method, boiled down: as §3
The next experiment concerns PC15. The description is as above. The settings on record: P. falciparum in erythrocytes, SYBR Green DNA, 72 h; series mostly up to 28.7 µM. The method, boiled down: as §3
The subject of the next experiment is PC26. The experiment is described as above. The settings on record: P. falciparum in erythrocytes, SYBR Green DNA, 72 h; series mostly up to 28.7 µM. The procedure, abridged: as §3
In another experiment the test system is SC27B. Described as above. The settings on record: P. falciparum in erythrocytes, SYBR Green DNA, 72 h; series mostly up to 28.7 µM. The procedure, abridged:
as §3

The next experiment relates to TAB109. Described as above. The settings on record: P. falciparum in erythrocytes, SYBR Green DNA, 72 h; series mostly up to 28.7 µM. The procedure, abridged:
as §3

In a further experiment the test system is TAB113. The experiment is described as above. The settings on record: P. falciparum in erythrocytes, SYBR Green DNA, 72 h; series mostly up to 28.7 µM. The method, boiled down: as §3
The subject of another experiment is TAB165. The experiment is described as above. The settings on record: P. falciparum in erythrocytes, SYBR Green DNA, 72 h; series mostly up to 28.7 µM. The method, boiled down: as §3

Where “and” joins values, the source holds several entries; their conditions need not be identical. Equal values may be shown once. Records with an inconclusive call do not appear. A structure can be active in one record and inactive in another. Values without a mark were called inactive. Calls of active or inactive are those of the source. Calls come from the whole dose curve; as a rule, active = well fitted inhibition curve with a large enough effect; inconclusive = small, poorly fitted or top-dose-only effect; inactive = flat fitted curve, though single readings scatter.
Note: nearly all actives have a fitted effect of over 60% in size.
Potency is the fitted concentration of half-maximal effect.

Turning to `O=C1c2c(O)cc(O)cc2O[C@H](c2cc(O)c(O)c(O)c2)[C@H]1O`, the max response in the experiment on CRL-7250 was 1.37%; in the experiment on HaCat [1] it was -8.4%; with KB-3-1 it was 4.36%; in the experiment with NIH3T3 it was 4.33%. In addition, the Potency result with MCC-13 and in the experiment with MCC-26 was “inactive” in each case.

In the case of `N#CC1(c2ccc(NC(=O)c3cccnc3NCc3ccncc3)cc2)CCCC1`, the max response with CRL-7250 is -26.7%; with KB-3-1 it was -11.6%; in the experiment on NIH3T3 it was -15.9%. For the same molecule, the molecule was classed as inactive in the experiment on HaCat [1] and in the experiment with HACAT [2]. The Potency result in the experiment with MCC-13 is “inactive”.

On to `COc1ccc(Cc2ccc(NC(N)=O)cc2)cc1-c1cccc(Cl)c1`, for which the max response with CRL-7250 was 2.51%; in the experiment on HEK293 it was -15.8%; with KB-3-1, -9.2%; with NIH3T3, -1.6%. Moreover, the Potency entry in the experiment on MCC-13 and in the experiment with MCC-26 was “inactive” each time.

In the case of `O=C1C(Cl)=C(NCCN2CCOCC2)C(=O)c2ncccc21`, the Potency in the experiment with CRL-7250 is 9.35 µM (active); in the experiment on HEK293, 13.2 µM (active); in the experiment with KB-3-1, 20.9 µM (active); in the experiment on NIH3T3, 2.64 µM (active); with MCC-13, 16.6 µM (active); in the experiment on MCC-26 it was 8.33 µM (active).

With `N#CC(=C(N)Sc1ccccc1N)C(C#N)=C(N)Sc1ccccc1N`, the figures for the max response with CRL-7250 and in the experiment on NIH3T3 were -7.68% and -4.19%, respectively. The Potency entry with MCC-13 and with MCC-26 was “inactive” throughout.

As for `O=C1NC(=O)C(=Cc2cccc(C(F)(F)F)c2)S1`, the call in the experiment with CRL-7250 was inactive. Further, the max response in the experiment with HaCat [1] was -6.56%; in the experiment with NIH3T3, -7.62%. Besides, the Potency result in the experiment on MCC-13 and in the experiment on MCC-26 was “inactive” throughout.

Consider `CCC(=O)NC[C@H](Cc1ccc(OCCc2nc(-c3ccccc3)oc2C)cc1)NC(C)=CC(=O)c1ccc(C(F)(F)F)cc1`, for which the max response with CRL-7250 was -13.2%. For the same molecule, the call in the experiment on KB-3-1 was inactive. Besides, the Potency entry in the experiment on MCC-13 and in the experiment with MCC-26 was “inactive” throughout.

On to `COc1cc2c(cc1OC)CN(CCc1ccc(NC(=O)c3cc(OC)c(OC)cc3NC(=O)c3cnc4ccccc4c3)cc1)CC2`, for which the Potency with HEK293 is 11.4 µM (active). Also, the max response is -20.5% in the experiment on HEK293, -17.1% in the experiment on HaCat [1] and -16.8% in the experiment with NIH3T3. Besides, in the experiment with KB-3-1, the call was inactive. The Potency result with MCC-13 and in the experiment with MCC-26 was “inactive” in each case.

Consider `COc1ccc(-n2c(C)c([N+](=O)[O-])c3ccc(O)cc32)cc1`, for which the max response in the experiment on HEK293 is -7.19%; in the experiment with HaCat [1], -25.5%; in the experiment with KB-3-1 it was -1.9%; with NIH3T3, 4.92%. Besides, the Potency result with MCC-13 and in the experiment with MCC-26 was “inactive” in each case.

`NC(=O)c1cnc(-c2ccc(C3(N)CCC3)cc2)c(-c2ccccc2)c1`: the Potency in the experiment on HEK293 is 23.5 µM (active) and 18.4 µM (active). The max response in the experiment with HaCat [1] is -22.7%; in the experiment on KB-3-1 it was -11.5%; in the experiment on NIH3T3, 4.42%. In addition, the Potency result with MCC-13 and in the experiment with MCC-26 was “inactive” in each case.

In the case of `Cc1ccc([C@@H]2O[C@H](CO)[C@@H](O)[C@H](O)[C@@H]2O)cc1Cc1ccc(-c2ccc(F)cc2)s1`, in the experiment with HEK293, the Potency was 14.8 µM (active). Further, the call in the experiment with HaCat [1], with KB-3-1, in the experiment on NIH3T3 and in the experiment on HACAT [2] was inactive. Also, in the experiment on MCC-13, the Potency result is “inactive”.

On to `C=CCc1ccc(O)c(-c2ccc(O)c(CC=C)c2)c1`, for which the max response in the experiment on HEK293 is -27.3%; in the experiment on NIH3T3, -7.37%. Further, the Potency in the experiment with HaCat [1] was 20.9 µM (active). For the same molecule, the Potency entry with MCC-13 and with MCC-26 was “inactive” throughout.

Turning to `COc1cc2ncnc(Nc3ccc(F)c(Cl)c3)c2cc1OCCCN1CCOCC1`, the Potency in the experiment on HEK293 is 7.62 µM (active) and 16.8 µM (active); in the experiment with HaCat [1], 531 nM (active) and 2.06 µM (active). Also, the max response with HaCat [1] was -57.3%; in the experiment on KB-3-1, -3.97% and -1.38% and 3.83%; in the experiment with NIH3T3, -12.1% and -4.13%. Besides, the Potency entry in the experiment with MCC-26 was “inactive”.

Regarding `O=c1cc(-c2ccc(O)cc2)oc2cc(O)cc(O)c12`, the max response is -23.1% in the experiment on CRL-7250, -20% in the experiment with HaCat [1], 3.99% with KB-3-1 and -14.4% with NIH3T3. The Potency entry in the experiment on MCC-13 and in the experiment with MCC-26 was “inactive” each time.

On to `CC/C(=C(\c1ccccc1)c1ccc(OCCN(C)C)cc1)c1ccccc1`, for which the molecule was classed as inactive in the experiment with PAD and in the experiment on PC49. Moreover, in the experiment on W2, the Potency was 13.5 µM (active). The results for the max response with CRL-7250, in the experiment on HaCat [1] and with KB-3-1 were -3.24%, -10.4% and -11%, respectively.

On to `Nc1ncnc2c1nc(Cl)n2[C@@H]1O[C@H](CO)[C@@H](O)[C@@H]1O`, for which the max response with HEK293 is 0.527%. In addition, the Potency in the experiment on HaCat [1] is 14.8 µM (active); in the experiment on NIH3T3 it was 26.4 µM (active). Also, the Potency result in the experiment on MCC-13 is “inactive”.

Turning to `CC=CCC=CCCC(=O)[C@H]1O[C@@H]1C(N)=O`, the outcome in the experiment on CRL-7250, with HaCat [1] and in the experiment on HACAT [2] was inactive. Also, the max response with NIH3T3 was 1.26%. Also, the Potency result in the experiment on MCC-13 and in the experiment with MCC-26 was “inactive” throughout.

Turning to `CC1(C)O[C@H]2C[C@@H]3[C@H]4CCC5=CC(=O)C=C[C@]5(C)[C@@]4(F)[C@@H](O)C[C@]3(C)[C@]2(C(=O)CO)O1`, the result with P93_24, in the experiment on PC15, in the experiment on PC49 and in the experiment with TAB109 was inactive. Also, the Potency entry in the experiment on PC26, with SC27B, with TAB113, in the experiment on TAB165, in the experiment with MCC-13 and in the experiment on MCC-26 was “inactive” each time. The figures for the max response in the experiment on CRL-7250, in the experiment on HaCat [1] and in the experiment on KB-3-1 were -11.3%, -12.9% and 1.25%, respectively.
